# In PubChem BioAssay AID1159580 (chemical genetic matrix, 2015):
# Values joined by “and” are separate entries in the source; they are usually repeats but may differ in a detail not shown here. Identical values can stand only once. The campaign covered roughly 5,500 compounds. About 2,000 (36%) were called active. About 18% were inconclusive and are not listed. The list shows a part of the results. Unmarked numbers belong to inactive results. No stated cut-off is given here; in the data, active means normalized growth mostly below about 0.91 (no sharp cut-off); inconclusive means no clear call, values can overlap the other calls; inactive means mostly above about 0.92.
# Assay: chemical genetic growth profiling, strain panel (AID 1159580);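 further: tested at 20 µM; growth read once vehicle control cultures reached saturation at 30 °C; 1 = growth at the plate median or of vehicle wells; lower values mean less growth of the strain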
# Conditions: S. cerevisiae deletion strains, growth OD
compound,measurement,setting,value
COc1ccc2cc(CCC(C)=O)ccc2c1,normalized growth,"locus YAL013W, strain DEP1, hits give low values",0.952
same,normalized growth,"locus YAL021C, strain ccr4, hits give low values",0.986
same,normalized growth,"locus YAL026C, strain drs2, hits give low values",0.996
same,normalized growth,"locus YAL030W, strain snc1, hits give low values",0.992
same,normalized growth,"locus YBL061C, strain skt5, hits give low values",0.981
same,normalized growth,"locus YBR009C, strain hhf1, hits give low values",0.989
same,normalized growth,"locus YBR021W, strain FUR4, hits give low values",0.947
same,normalized growth,"locus YBR023C, strain chs3, hits give low values",0.977
same,normalized growth,"locus YBR171W, strain sec66, hits give low values",0.985
same,normalized growth,"locus YBR229C, strain ROT2, hits give low values",0.919
same,normalized growth,"locus YBR231C, strain swc5, hits give low values",0.996
same,normalized growth,"locus YBR279W, strain paf1, hits give low values",0.993
same,normalized growth,"locus YCL011C, strain gbp2, hits give low values",0.983
same,normalized growth,"locus YCL016C, strain dcc1, hits give low values",0.997
same,normalized growth,"locus YCL029C, strain bik1, hits give low values",0.939
same,normalized growth,"locus YCL061C, strain MRC1, hits give low values",1
same,normalized growth,"locus YCL069W, strain vba3, hits give low values",0.993
same,normalized growth,"locus YCR088W, strain abp1, hits give low values",0.989
same,normalized growth,"locus YDL005C, strain med2, hits give low values",1.02
same,normalized growth,"locus YDL035C, strain GPR1, hits give low values",0.93
same,normalized growth,"locus YDL040C, strain nat1, hits give low values",0.997
same,normalized growth,"locus YDL074C, strain BRE1, hits give low values",0.935
same,normalized growth,"locus YDL101C, strain DUN1, hits give low values",0.955
same,normalized growth,"locus YDL134C, strain PPH21, hits give low values",0.967
same,normalized growth,"locus YDL185W, strain tfp1, hits give low values",0.945
same,normalized growth,"locus YDL192W, strain arf1, hits give low values",0.91 (active)
same,normalized growth,"locus YDR001C, strain nth1, hits give low values",0.994
same,normalized growth,"locus YDR069C, strain doa4, hits give low values",1.01
same,normalized growth,"locus YDR101C, strain arx1, hits give low values",0.931
same,normalized growth,"locus YDR137W, strain rgp1, hits give low values",1.1
same,normalized growth,"locus YDR150W, strain NUM1, hits give low values",0.939
same,normalized growth,"locus YDR159W, strain sac3, hits give low values",1.03
same,normalized growth,"locus YDR162C, strain NBP2, hits give low values",0.943
same,normalized growth,"locus YDR195W, strain ref2",1.08
same,normalized growth,"locus YDR297W, strain sur2, hits give low values",0.99
same,normalized growth,"locus YDR318W, strain mcm21, hits give low values",0.93
same,normalized growth,"locus YDR334W, strain swr1, hits give low values",1.01
same,normalized growth,"locus YDR335W, strain msn5, hits give low values",0.999
same,normalized growth,"locus YDR388W, hits give low values",0.942
same,normalized growth,"locus YDR392W, strain spt3, hits give low values",0.967
same,normalized growth,"locus YDR502C, strain sam2, hits give low values",0.908 (active)
same,normalized growth,"locus YEL003W, strain gim4, hits give low values",0.991
same,normalized growth,"locus YEL037C, strain rad23, hits give low values",0.991
same,normalized growth,"locus YEL061C, strain CIN8 (second series), hits give low values",1
same,normalized growth,"locus YEL061C, strain CIN8, hits give low values",0.946
same,normalized growth,"locus YER015W, strain faa2, hits give low values",1
same,normalized growth,"locus YER016W, strain bim1, hits give low values",0.99
same,normalized growth,"locus YER110C, hits give low values",0.901
same,normalized growth,"locus YER111C, strain swi4, hits give low values",1
same,normalized growth,"locus YER155C, strain BEM2 (second series), hits give low values",0.843 (active)
same,normalized growth,"locus YER155C, strain BEM2, hits give low values",0.965
same,normalized growth,"locus YER167W, strain BCK2, hits give low values",0.92
same,normalized growth,"locus YFR010W, strain ubp6, hits give low values",1.01
same,normalized growth,"locus YGL078C, strain dbp3, hits give low values",0.921 (active)
same,normalized growth,"locus YGL086W, strain mad1, hits give low values",0.942
same,normalized growth,"locus YGL167C, strain pmr1, hits give low values",0.99
same,normalized growth,"locus YGL173C, strain kem1, hits give low values",0.987
same,normalized growth,"locus YGL227W, strain vid30, hits give low values",0.999
same,normalized growth,"locus YGL240W, strain doc1, hits give low values",0.929
same,normalized growth,"locus YGL248W, strain PDE1, hits give low values",0.959
same,normalized growth,"locus YGL253W, strain hxk2, hits give low values",0.992
same,normalized growth,"locus YGR078C, strain PAC10, hits give low values",0.938
same,normalized growth,"locus YGR135W, strain pre9, hits give low values",0.881 (active)
same,normalized growth,"locus YGR229C, strain SMI1, hits give low values",0.919
same,normalized growth,"locus YGR252W, strain gcn5, hits give low values",0.763 (active)
same,normalized growth,"locus YHR013C, strain ard1, hits give low values",1.02
same,normalized growth,"locus YHR027C, strain rpn1, hits give low values",0.991
same,normalized growth,"locus YHR030C, strain SLT2, hits give low values",0.958 and 0.924
same,normalized growth,"locus YHR079C, strain IRE1 (second series), hits give low values",0.939
same,normalized growth,"locus YHR079C, strain IRE1, hits give low values",0.956
same,normalized growth,"locus YHR094C, strain hxt1, hits give low values",0.96
same,normalized growth,"locus YHR129C, strain ARP1, hits give low values",0.971
same,normalized growth,"locus YHR142W, strain chs7, hits give low values",0.976
same,normalized growth,"locus YHR200W, strain rpn10, hits give low values",0.933
same,normalized growth,"locus YIL066C, strain RNR3, hits give low values",0.929
same,normalized growth,"locus YIL073C, strain SPO22, hits give low values",0.92
same,normalized growth,"locus YIL125W, strain kgd1, hits give low values",0.942
same,normalized growth,"locus YIR030C, strain dcg1, hits give low values",0.929
same,normalized growth,"locus YJL092W, strain hpr5, hits give low values",0.992
same,normalized growth,"locus YJL095W, strain BCK1 (second series), hits give low values",0.99
same,normalized growth,"locus YJL095W, strain BCK1, hits give low values",0.922 and 0.939
same,normalized growth,"locus YJL115W, strain asf1, hits give low values",1.01
same,normalized growth,"locus YJL129C, strain trk1, hits give low values",0.97
same,normalized growth,"locus YJL134W, strain LCB3, hits give low values",0.958
same,normalized growth,"locus YJL154C, strain vps35, hits give low values",0.992
same,normalized growth,"locus YJL164C, strain tpk1, hits give low values",0.992
same,normalized growth,"locus YJL166W, strain qcr8, hits give low values",0.989
same,normalized growth,"locus YJL168C, strain set2, hits give low values",0.957
same,normalized growth,"locus YJL187C, strain SWE1 (second series), hits give low values",0.959
same,normalized growth,"locus YJL187C, strain SWE1, hits give low values",0.992
same,normalized growth,"locus YJR043C, strain POL32, hits give low values",0.917
same,normalized growth,"locus YJR066W, strain TOR1, hits give low values",0.926
